# Laboratory results published in PMC8384837, “Expanding the binding specificity for RNA recognition by a PUF domain”.
# Key:
# Test in all cases: yeast three-hybrid, YBZ-1, SC-Leu-His + 0.5 mM 3-AT, 4 days
# Conditions in all cases: tags: N-Gal4 AD-HA kept; label: inside an RPR1-promoter hybrid RNA with tandem MS2 sites; ssRNA
# PUM1 PUF domain R8-RFE = PUM1 PUF domain R8-RFE (Homo sapiens, UniProt Q14671 828-1176, N1122R;Y1123F;Q1126E)
# In short: (§1)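 Sequencing with Illumina followed PCR amplification of the repeat regions from transformants grown four days on SC-Leu (input) or SC-Leu-His + 0.5 mM 3-AT (selection). The transformants were strain YBZ-1 with a LexA–MS2 coat fusion and a HIS3 reporter, carrying Pumilio-1 PUF domain libraries and matching RNA elements. The interaction score is the log change in variant frequency from input to selection, computed in log2 with a pseudocount of 1 for absent variants.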
# PUM1 PUF domain R8-NWE = PUM1 PUF domain R8-NWE (Homo sapiens, UniProt Q14671 828-1176, Y1123W;Q1126E)
# Chain of PUM1 PUF domain R8-NWE (Q14671 828-1176 Y1123W/Q1126E): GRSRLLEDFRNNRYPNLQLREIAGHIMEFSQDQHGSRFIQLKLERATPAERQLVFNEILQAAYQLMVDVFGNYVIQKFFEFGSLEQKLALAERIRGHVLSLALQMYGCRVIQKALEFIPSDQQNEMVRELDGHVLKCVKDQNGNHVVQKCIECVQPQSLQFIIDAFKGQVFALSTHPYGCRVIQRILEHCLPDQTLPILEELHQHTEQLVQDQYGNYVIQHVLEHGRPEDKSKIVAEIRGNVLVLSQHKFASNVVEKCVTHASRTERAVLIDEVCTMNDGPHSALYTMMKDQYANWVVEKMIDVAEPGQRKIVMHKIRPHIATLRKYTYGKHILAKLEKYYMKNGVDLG
# In short: as §1
# PUM1 PUF domain R1-SGE = PUM1 PUF domain R1-SGE (Homo sapiens, UniProt Q14671 828-1176, R864G;Q867E)
# Chain of PUM1 PUF domain R1-SGE (Q14671 828-1176 R864G/Q867E): as the sequence (Q14671 828-1176 Y1123W/Q1126E) above, with R37G, Q40E, W296Y, E299Q counted along it
# In short: as §1
# PUM1 PUF domain R5-RGT = PUM1 PUF domain R5-RGT (Homo sapiens, UniProt Q14671 828-1176, C1007R;R1008G;Q1011T)
# Chain of PUM1 PUF domain R5-RGT (Q14671 828-1176 C1007R/R1008G/Q1011T): as the sequence (Q14671 828-1176 Y1123W/Q1126E) above, with C180R, R181G, Q184T, W296Y, E299Q counted along it
# In short: as §1
# PUM1 PUF domain R3-LSN = PUM1 PUF domain R3-LSN (Homo sapiens, UniProt Q14671 828-1176, C935L;R936S;Q939N)
# Chain of PUM1 PUF domain R3-LSN (Q14671 828-1176 C935L/R936S/Q939N): as the sequence (Q14671 828-1176 Y1123W/Q1126E) above, with C108L, R109S, Q112N, W296Y, E299Q counted along it
# In short: as §1
# PUM1 PUF domain R7-RSL = PUM1 PUF domain R7-RSL (Homo sapiens, UniProt Q14671 828-1176, S1079R;N1080S;E1083L)
# Chain of PUM1 PUF domain R7-RSL (Q14671 828-1176 S1079R/N1080S/E1083L): as the sequence (Q14671 828-1176 Y1123W/Q1126E) above, with S252R, N253S, E256L, W296Y, E299Q counted along it
# In short: as §1
# PUM1 PUF domain R4-VRT = PUM1 PUF domain R4-VRT (Homo sapiens, UniProt Q14671 828-1176, N971V;H972R;Q975T)
# Chain of PUM1 PUF domain R4-VRT (Q14671 828-1176 N971V/H972R/Q975T): as the sequence (Q14671 828-1176 Y1123W/Q1126E) above, with N144V, H145R, Q148T, W296Y, E299Q counted along it
# In short: as §1
# PUM1 PUF domain R3-VRV = PUM1 PUF domain R3-VRV (Homo sapiens, UniProt Q14671 828-1176, C935V;Q939V)
# Chain of PUM1 PUF domain R3-VRV (Q14671 828-1176 C935V/Q939V): as the sequence (Q14671 828-1176 Y1123W/Q1126E) above, with C108V, Q112V, W296Y, E299Q counted along it
# In short: as §1
# PUM1 PUF domain R1-KTE = PUM1 PUF domain R1-KTE (Homo sapiens, UniProt Q14671 828-1176, S863K;R864T;Q867E)
# Chain of PUM1 PUF domain R1-KTE (Q14671 828-1176 S863K/R864T/Q867E): as the sequence (Q14671 828-1176 Y1123W/Q1126E) above, with S36K, R37T, Q40E, W296Y, E299Q counted along it
# In short: as §1
# PUM1 PUF domain R3-YCD = PUM1 PUF domain R3-YCD (Homo sapiens, UniProt Q14671 828-1176, C935Y;R936C;Q939D)
# Chain of PUM1 PUF domain R3-YCD (Q14671 828-1176 C935Y/R936C/Q939D): as the sequence (Q14671 828-1176 Y1123W/Q1126E) above, with C108Y, R109C, Q112D, W296Y, E299Q counted along it
# In short: as §1
# Chain of PUM1 PUF domain R8-RFE (Q14671 828-1176 N1122R/Y1123F/Q1126E): as the sequence (Q14671 828-1176 Y1123W/Q1126E) above, with N295R, W296F counted along it
sequence,measurement,setting,value
GGCUAGAACUAGUGGAUCCCCCGGCGCCCGGCGGCUCGAGCCCGGGUAAGCGUAAAUAGUCUGCAUGCCGCCGGGCGCCAUGCCUGCAGGUCGACUCUAGAAAACAUG,binding signal,PUM1 PUF domain R8-RFE,3.87 log2 enrichment (interaction score)
same,binding signal,PUM1 PUF domain R8-NWE,1.64 log2 enrichment (interaction score)
GGCUAGAACUAGUGGAUCCCCCGGCGCCCGGCGGCUCGAGCCCGGGUAAGUGUAAAUUGUCUGCAUGCCGCCGGGCGCCAUGCCUGCAGGUCGACUCUAGAAAACAUG,binding signal,PUM1 PUF domain R1-SGE,3.87 log2 enrichment (interaction score)
GGCUAGAACUAGUGGAUCCCCCGGCGCCCGGCGGCUCGAGCCCGGGUAAGUGUCAAUAGUCUGCAUGCCGCCGGGCGCCAUGCCUGCAGGUCGACUCUAGAAAACAUG,binding signal,PUM1 PUF domain R5-RGT,5.24 log2 enrichment (interaction score)
GGCUAGAACUAGUGGAUCCCCCGGCGCCCGGCGGCUCGAGCCCGGGUAAGUGUAAUUAGUCUGCAUGCCGCCGGGCGCCAUGCCUGCAGGUCGACUCUAGAAAACAUG,binding signal,PUM1 PUF domain R3-LSN,2.89 log2 enrichment (interaction score)
GGCUAGAACUAGUGGAUCCCCCGGCGCCCGGCGGCUCGAGCCCGGGUAAGUCUAAAUAGUCUGCAUGCCGCCGGGCGCCAUGCCUGCAGGUCGACUCUAGAAAACAUG,binding signal,PUM1 PUF domain R7-RSL,2.11 log2 enrichment (interaction score)
GGCUAGAACUAGUGGAUCCCCCGGCGCCCGGCGGCUCGAGCCCGGGUAAGUGUAAAUGGUCUGCAUGCCGCCGGGCGCCAUGCCUGCAGGUCGACUCUAGAAAACAUG,binding signal,PUM1 PUF domain R1-SGE,5.2 log2 enrichment (interaction score)
GGCUAGAACUAGUGGAUCCCCCGGCGCCCGGCGGCUCGAGCCCGGGUAAGUGUAAAUAGUCUGCAUGCCGCCGGGCGCCAUGCCUGCAGGUCGACUCUAGAAAACAUG,binding signal,PUM1 PUF domain R8-RFE,2.4 log2 enrichment (interaction score)
same,binding signal,PUM1 PUF domain R8-NWE,2.9 log2 enrichment (interaction score)
same,binding signal,PUM1 PUF domain R4-VRT,4.25 log2 enrichment (interaction score)
same,binding signal,PUM1 PUF domain R3-VRV,3.29 log2 enrichment (interaction score)
GGCUAGAACUAGUGGAUCCCCCGGCGCCCGGCGGCUCGAGCCCGGGUAAGUGUAAAUCGUCUGCAUGCCGCCGGGCGCCAUGCCUGCAGGUCGACUCUAGAAAACAUG,binding signal,PUM1 PUF domain R1-KTE,4.3 log2 enrichment (interaction score)
same,binding signal,PUM1 PUF domain R1-SGE,1.55 log2 enrichment (interaction score)
GGCUAGAACUAGUGGAUCCCCCGGCGCCCGGCGGCUCGAGCCCGGGUAAGUUUAAAUAGUCUGCAUGCCGCCGGGCGCCAUGCCUGCAGGUCGACUCUAGAAAACAUG,binding signal,PUM1 PUF domain R7-RSL,3.53 log2 enrichment (interaction score)
GGCUAGAACUAGUGGAUCCCCCGGCGCCCGGCGGCUCGAGCCCGGGUAAGUGUAAGUAGUCUGCAUGCCGCCGGGCGCCAUGCCUGCAGGUCGACUCUAGAAAACAUG,binding signal,PUM1 PUF domain R3-YCD,3.96 log2 enrichment (interaction score)
same,binding signal,PUM1 PUF domain R3-LSN,4.28 log2 enrichment (interaction score)
